Drawing on the OligoGym collection, this text covers sensor-assay potency score (higher = more potent) for 40 sequences.
Also: reference of the scale not given here.

The first experiment addresses GABRP. Nature of the experiment: pooled miR-30 sensor sort-seq; sequence = guide strand. Particulars: shRNA.
Consider ATAGTGATCAACATTACTGGGG, for which the sensor-assay potency score (higher = more potent) stood at 0.527. Same read-out and setting: the figure for AAATACAGAACATTCCTCCGAA is 0.853; for TTACATCATTATCTTGTCCTGT it is 0.386; for TAGTGTAATTTCCTGTCTCCTG it is -0.339. Same read-out and setting: the figure for TTACTCTCTGAAATGCTAGAGA is -0.589; for TAGTCAACGTTGTCGCTGGAAA it is -1.15; for TTTTCTCGGAAGACAAACTTGA it is -0.264. On the same count and under the same terms, the figure for AAACTTGAACTTGTCGCTGGTT is 0.218; for TTACATGCAACAGTTGTCGTGA it is 0.789. TTCTCGGAAGACAAACTTGAAC displayed a sensor-assay potency score (higher = more potent) of -1.47. Still for that read-out and setting: then ACAAACTTGAACTTGTCGCTGG, with 0.62; and TTGGACTCCACAATGTAAGTAT, with 0.553. On the same count and under the same terms, the figure for TTGCCTTCAAACACCAGCCGCT is 0.206; for TTTCATTGTCAAGTCACTGTAG it is 0.714.

The sequence TAGTGATCAACATTACTGGGGT displayed a sensor-assay potency score (higher = more potent) of 0.2.

In turn, TTGATGATATTAGTAATACTGA gave a sensor-assay potency score (higher = more potent) of -0.994. On the same count and under the same terms, the figure for TAGTAATACTGACTTCTTCTAC is -0.185; for TACATCATTATCTTGTCCTGTT it is 0.716.

The target in a further experiment is GALE. The experiment is described as above. Particulars: shRNA.
For the sequence TCTGTAATAATCCAGAGGCTTC, the sensor-assay potency score (higher = more potent) was -1.35. The same measure, in the same setting: then AATAGCGCAGCAGCACTGCGTT, with -1.17; and TCAAACTCCACAGAGCGGCCTG, with -0.0381. On the same count and under the same terms, then TGAAATAGCGCAGCAGCACTGC, with -0.836.

In the case of ATGAAGAACTTGGACTTGCCGT, the sensor-assay potency score (higher = more potent) is -1.09. The same measure, in the same setting: the figure for TCTGTGTCATAGTCATTGCCAA is -0.861; for AACACCAGGTTCTTCACCCCGT it is -0.43. Same read-out and setting: then TCGATGAAGAACTTGGACTTGC, with -0.0111; and TTGTACGGGATCTTCTTCCCAG, with 0.364; and TTCTGCTTCTGCCAGCGCCAGA, with -1.44.

For TTTATTTTTAAATACTTTGGAA, the sensor-assay potency score (higher = more potent) is -0.203. On the same count and under the same terms, the figure for TCACACATCCTGTCCAGCCCTA is -0.0923. The same measure, in the same setting: the figure for TGAAGAACTTGGACTTGCCGTA is -0.185. The same measure, in the same setting: the figure for TGGATGACCGCCATAAAGCTGT is -0.62; for TTCCCGTACACAGTGGCTGAGC it is -0.834.

TACTTTTTGAAGAGACGCTGTA displayed a sensor-assay potency score (higher = more potent) of -0.402.

On to TACACAGTGGCTGAGCTGCTGA, for which the sensor-assay potency score (higher = more potent) was -1.04. Same read-out and setting: then TTTTGAAGAGACGCTGTAGGGC, with 0.205; and TAAGGCTGCAATGTGGCCCTTG, with 0.223; and TTCCTCGATGAAGAACTTGGAC, with -0.651. Same read-out and setting: the figure for TAACTCTGTAATAATCCAGAGG is -0.909; for TTCCAAGTCTTGTCTGCCTGGC it is -0.133.
